Screens: PubChem, National Center for Advancing Translational Sciences (NCATS)
The list is not random: actives were taken first. Their share in the collection is about 2.4%.
D2 ag-1 – D2 dopamine receptor (human) agonism. activation, % at 2 µM. P14416. HEK293 T-REx D2 cells, calcium flux agonist mode. actives 0.53% (n = 340,000);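 active = activation over 3 SD above normal in the single-dose calcium agonist read, cut at about 30% in these data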; also: 0% is about no effect
Target sequence (P14416 whole entry, looked up): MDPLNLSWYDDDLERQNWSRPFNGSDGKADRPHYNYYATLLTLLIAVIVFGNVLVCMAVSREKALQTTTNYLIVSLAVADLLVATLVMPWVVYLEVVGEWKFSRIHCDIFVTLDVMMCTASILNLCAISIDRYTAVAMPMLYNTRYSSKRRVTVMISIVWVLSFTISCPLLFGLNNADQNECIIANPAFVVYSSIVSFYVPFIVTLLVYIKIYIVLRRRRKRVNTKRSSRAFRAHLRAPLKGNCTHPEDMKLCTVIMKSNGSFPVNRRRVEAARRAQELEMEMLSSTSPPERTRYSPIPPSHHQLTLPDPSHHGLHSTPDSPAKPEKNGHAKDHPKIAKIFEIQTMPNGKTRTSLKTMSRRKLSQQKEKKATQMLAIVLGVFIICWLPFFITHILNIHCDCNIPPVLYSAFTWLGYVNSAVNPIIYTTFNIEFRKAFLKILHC
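Tetracycline-induced HEK293 T-REx cells with force-coupled D2 receptor, plated overnight at 30 C, loaded with no-wash calcium dye. After a 10 s baseline, compound was pin-added and calcium flux read kinetically for 180 s; calcium rises flagged agonists.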
D2 antagonist – antagonizes the human D2 dopamine receptor | HEK293 TREx D2 cells, calcium flux, dopamine EC80 | inhibition, % at 10 µM | actives 2% (n = 340,000); in the data active = inhibition above about 30%; inactive = below that, where a call was filed; also: 0% is about no effect
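Antagonism is scored as inhibition of an EC80 dopamine-evoked calcium signal in a force-coupled, tetracycline-inducible HEK293 T-REx D2 line, with compound present 180 s before agonist.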
D2 ag-2 – agonists of human D2 dopamine receptor (beta-arrestin) | AID 624465 | activation, % (concentration not given with the values) | actives 0.084% (n = 360,000) | DiscoveRx PathHunter D2 beta-arrestin, luminescence, 90 min; 100% = 57 uM dopamine signal; in the data active = activation above about 40%; inconclusive = between about 15% and that limit
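DiscoveRx PathHunter D2 beta-arrestin cells (2,100/well) attached overnight, then compound-stimulated 90 min at 37 C in HBSS/10 mM HEPES/0.1% Tween-20 buffer; beta-galactosidase complementation read by luminescence after 1 h at ambient temperature. Dopamine 57 uM final (EC100) as control.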
D2 PAM-1 – positive allosteric modulators of human D2 dopamine receptor | P14416 | HEK293 T-REx D2, calcium flux, EC20 dopamine potentiation | potentiation, % at 10 µM | actives 0.34% (n = 340,000) | AID 485347;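 active = potentiation over 3 SD above the plate norm, cut at about 30% in these data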; also: 0% is about no effect
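Potentiation of an EC20 dopamine calcium response measured kinetically over 180 s, after a preceding 180 s compound-only read flagging agonists. Cells: inducible Hek293 Trex D2 line, 4000/well, cultured overnight at 30 C before dye loading.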
D2 PAM-2 – human D2 receptor positive allosteric modulation | P14416 | AID 624464 | DiscoveRx D2 beta-arrestin cells, luminescence, 90 min; 100% = 57 uM dopamine signal | actives 0.23% (n = 360,000) | potentiation, % (concentration not given with the values); in the data active = potentiation above about 50%; inconclusive = mostly about 30% to 49%
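D2 cells co-treated with compound plus 50 nM dopamine (EC20) for 90 min at 37 deg C to detect potentiation. Beta-arrestin recruitment was read as enzyme-fragment luminescence after 1 h at ambient temperature. Full response was set by 57 uM dopamine.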
Starred values were filed as active, the others as inactive; ? = inconclusive; nt = no result shown.

SMILES	D2 ag-1	D2 antagonist	D2 ag-2	D2 PAM-1	D2 PAM-2
COC(=O)c1[nH]c2c(c1C)C(=O)CC(c1ccc(OC)c(OC)c1)C2 (stereo not given)	nt	nt	1	nt	7
O=C(O)c1ccc(-n2nnnc2SCc2ccccc2F)cc1	1	37*	1	-31	-8
CCCCn1c(CCC(=O)O)ccc1-c1cccs1	0	40*	0	-16	-9
CC(C)CCN1CCC(n2nccc2NC(=O)c2ccc3c(c2)OCO3)CC1	0	-2	1	-3	-5
C=CCn1c(SCn2nnc3ccccc3c2=O)nnc1-c1ccc(Br)cc1	-2	-10	-1	36*	-6
O=c1[nH]cc(N2CCCCCC2)c(=O)[nH]1	0	1	-6	7	-6
COc1ccc(NC(=O)Nc2nnc(-c3ccccc3F)s2)cc1	2	41*	0	0	-3
CC(C)=CCN1CCN(Cc2c[nH]c3ccccc23)CC1CCO (stereo not given)	0	47*	-2	-16	-31
CCOc1ccc(NC(=O)Cn2cc(S(=O)(=O)N3CCN(c4ccccc4F)CC3)c3ccccc3c2=O)cc1	-1	nt	nt	21	nt
CCOc1ccc(CO/N=C/c2c(C)[nH]c(=O)[nH]c2=O)cc1	0	-12	-7	nt	-2
CCOc1ccc2ccccc2c1/C=N\NC(=O)OC	-1	-1	0	-3	-20
CC(=O)OCCn1c2nc(=O)[nH]c(=O)c-2nc2cc(C)c(C)cc21	112*	29	-2	9	-3
c1ccc2c(c1)ncn2CCn1cnc2ccccc21	-1	-16	-4	-3	-12
O=C(COc1ccccc1)NC(=S)Nc1cccc2c(O)cccc12	nt	nt	1	nt	-14
COc1ccc(-c2csc(C3=C(O)CN(Cc4ccc(Cl)cc4)C3=N)n2)cc1OC	1	74*	1	-18	-21
CC(C)CC(=O)Nc1cccc(-c2csc(-c3ccccc3)n2)c1	1	-12	-1	-29	0
CCN1/C(=C/C=C/c2oc3ccc(-c4ccccc4)cc3[n+]2CC)Oc2ccc(-c3ccccc3)cc21	149*	76*	-6	-26	-24
Cc1cc(Nc2ccc(C(=O)O)c(O)c2)n2ncnc2n1	1	nt	nt	0	nt
COCCCNC(=O)Cn1ncc2ccsc2c1=O	0	30*	-3	0	0
CCN(C1CCCCC1)S(=O)(=O)c1ccc(S(=O)(=O)N2CCN(CCC#N)CC2)cc1	0	38*	-1	-13	-4
COC(=O)N/N=C\c1c(C)[nH]n(-c2ccccc2)c1=O	-1	13	-4	4	-14
O=C(O)c1cccnc1SCc1cccc(Cl)c1	-1	45*	1	-22	-29
CCCCCCn1c(=O)[nH]c2nc3cc(N)ccc3nc2c1=O	85*	32*	6	3	60*
c1ccc(-c2ccccc2OCCCCN2CCCCCC2)cc1	0	148*	0	-41	-8
O=C(NCc1cccc(F)c1)c1ccc2nc(N3CCCCC3)sc2c1	nt	nt	nt	3	nt
SMILES	D2 ag-1	D2 antagonist	D2 ag-2	D2 PAM-1	D2 PAM-2
CC(C)CCn1c(=O)c2sccc2n2c(CCCC(=O)N3CCC(N4CCCCC4)CC3)nnc12	nt	nt	-1	-3	-8
Cc1cc(C(=O)N2CCc3ccccc32)n(-c2ccccc2)n1	2	37*	-7	5	7
CCC(=O)c1ccc(OCC(=O)NCCCN2CCOCC2)cc1	nt	nt	-5	nt	3
CC(O)CNCCCOc1ccc(Cl)cc1C(C)(C)C (stereo not given)	1	-18	1	-14	-13
COc1ccccc1N1CCN(S(=O)(=O)c2ccc3c(c2)CC(C)N3C(C)=O)CC1 (stereo not given)	0	33*	-1	-14	-8
Cc1ccc2nc(N3C(=O)C(O)=C(C(=O)c4ccco4)C3c3ccc(C)o3)sc2c1 (stereo not given)	-1	31*	-7	11	-2
C=CCNc1nc(NCCN2CCOCC2)nc(N2CCOCC2)n1	0	0	0	14	-16
COC(=O)C1C(c2ccccc2)C(C(=O)N2CCN(C)CC2)C1c1ccccc1 (stereo not given)	0	33*	-3	1	8
CN1CCN(C(=O)CCN2C(=O)/C(=C/c3cccc(Br)c3)SC2=S)CC1	0	31*	-3	3	-8
CCS(=O)(=O)c1ccc(O)c(NC(=O)/C=C/c2ccccc2)c1	0	9	-5	-12	-14
COc1cc(C=O)cc(Br)c1OCC(N)=O	-1	34*	-6	1	-9
Cc1ccc(NC(=O)C2CCC(N3C(=O)C4CCCCC4C3=O)CC2)cc1 (stereo not given)	0	43*	-4	-11	-6
CCn1c(/C=C/N(C(C)=O)c2ccccc2)[n+](CC)c2ccc(Cl)cc21	2	-5	-2	-1	-17
CCc1ccc(OCc2n[nH]c(=S)n2C(C)CCCC(C)C)cc1 (stereo not given)	2	48*	13	3	0
O=C(Cn1nnc(-c2ccc3c(c2)OCO3)n1)NCc1ccccc1	1	-4	2	-3	-1
O=C(Nc1ccncc1)c1cc2ccccc2cc1O	3	0	?	20	137*
Cc1cc(C)nc(NC(C)(C)C(=O)O)n1	-1	32*	2	-17	-6
NC(=O)C1C(c2ccccc2)=C1c1ccccc1	0	38*	-2	-3	-7
COc1ccc(S(=O)(=O)/C(C#N)=C/Nc2cccc(F)c2)cc1	0	-5	-1	1	4
N#C/C(=C/c1ccncc1)c1nc2ccccc2s1	30*	4	8	-2	-7
CCOC(=O)c1ccccc1NC(=O)CSc1nc2cn(CC)nc2c(=O)n1Cc1ccc(Cl)cc1	1	nt	nt	1	nt
O=C(NCc1ccccc1Cl)C1CCN(c2cnccn2)CC1	2	17	-6	-11	-2
CCOc1ccc(-n2c(SCC(=O)N3CCCc4ccccc43)nc3c([nH]c4ccccc43)c2=O)cc1	-1	nt	nt	nt	nt
